Most compounds without a hit are left out; they make up all but 3.3% or so of the library.
Arbovirus anti = blocks arbovirus infection; AID 1251; hit rate 0.37% among 200,000; arbovirus infection cell-based antiviral screen; inhibition, % at 10 µM; in the data active = inhibition above about 30%
ROMK mod = modulates human ROMK potassium channel activity; P48048; Tet-inducible ROMK, thallium flux fluorescence; actives lie on both sides; B-score at 10 µM; hit rate 2% among 130,000; AID 1918;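 active = signal ratio slope over the read window, or its plate-corrected B-score, at least 3 SD from the plate mean, either direction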;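 also: B-score of the F/F0 ratio slope over 7 to 12 s after thallium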
PERK inh = inhibitors of human PERK kinase. CHO PERK-DD fusion, SEAP luminescence translation reporter. inhibition, % at 5.6 µM. hit rate 0.17% among 220,000. AID 1416;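 active = inhibition above the mean inhibition of all tested compounds plus 3 SD, set separately per screening campaign, cut at about 2.9% in these data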;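 also: PERK kinase domain activated by AP20187 dimerizer at 100 nM; 0% = DMSO with dimerizer and 100% = rapamycin at 8.4 µM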
Target sequence (Q9NZJ5 whole entry, looked up, the tested form may be a part): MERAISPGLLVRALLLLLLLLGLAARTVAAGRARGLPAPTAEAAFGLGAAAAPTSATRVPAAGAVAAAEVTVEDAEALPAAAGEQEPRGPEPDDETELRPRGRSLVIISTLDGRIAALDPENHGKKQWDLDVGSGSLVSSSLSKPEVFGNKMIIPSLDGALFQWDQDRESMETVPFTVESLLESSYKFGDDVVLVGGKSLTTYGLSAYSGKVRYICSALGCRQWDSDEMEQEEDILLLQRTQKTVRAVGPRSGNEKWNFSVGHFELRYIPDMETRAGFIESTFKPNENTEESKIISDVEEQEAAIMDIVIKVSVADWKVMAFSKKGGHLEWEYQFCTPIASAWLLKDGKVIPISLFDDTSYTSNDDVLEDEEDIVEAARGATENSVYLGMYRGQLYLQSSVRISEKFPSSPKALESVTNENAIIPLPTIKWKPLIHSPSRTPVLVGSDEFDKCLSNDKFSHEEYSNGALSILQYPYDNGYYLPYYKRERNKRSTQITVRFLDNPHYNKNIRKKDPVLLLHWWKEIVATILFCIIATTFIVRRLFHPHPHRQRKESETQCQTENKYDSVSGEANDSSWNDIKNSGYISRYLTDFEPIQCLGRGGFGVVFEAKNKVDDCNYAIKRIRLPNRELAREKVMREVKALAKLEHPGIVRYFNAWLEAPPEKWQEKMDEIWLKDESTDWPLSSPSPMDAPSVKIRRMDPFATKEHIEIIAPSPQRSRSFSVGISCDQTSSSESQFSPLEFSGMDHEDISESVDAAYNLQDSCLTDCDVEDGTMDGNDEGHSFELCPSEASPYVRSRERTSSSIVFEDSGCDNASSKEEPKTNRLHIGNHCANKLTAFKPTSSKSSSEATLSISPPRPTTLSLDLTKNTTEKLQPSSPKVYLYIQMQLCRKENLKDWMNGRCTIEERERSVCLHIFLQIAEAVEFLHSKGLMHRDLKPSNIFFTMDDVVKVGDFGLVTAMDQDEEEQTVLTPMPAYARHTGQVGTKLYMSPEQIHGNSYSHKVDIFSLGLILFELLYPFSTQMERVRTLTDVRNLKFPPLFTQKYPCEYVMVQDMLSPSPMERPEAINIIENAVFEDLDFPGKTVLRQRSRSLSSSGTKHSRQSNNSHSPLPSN
WT yeast gro inh = growth inhibition of WT yeast, mitochondrial fusion screen | mitochondrial fusion phenotypic screen, WT strain | AID 1362 | hit rate 2.1% among 190,000 | inhibition, % at 10 µM; in the data active = inhibition above about 58%; tested in S. cerevisiae
* = called active by the depositor; . = no result shown.

SMILES	Arbovirus anti	ROMK mod	PERK inh	WT yeast gro inh
CSc1nc(Oc2ccc(C)cc2)cc(C(F)(F)F)n1	0	.	3.6*	-7
CCN1CCN(Cc2nc3c(c(=O)n(C)c(=O)n3C)n2Cc2cccc3ccccc23)CC1	-5	0.073	-1	-20
CC(=O)NCC(=O)OCC(=O)Nc1ccc(C(C)=O)cc1	11	0.12	-1	9
CC1CCN(S(=O)(=O)c2ccc3c(c2)oc(=O)n3CC(=O)N2CCc3ccccc3C2)CC1	-8	.	1	4
COc1ccc2c(c1)C=C(C(=O)NCc1ccc(Cl)cc1)CO2	1	.	1	68*
CCOC(=O)N1CCN(c2ccc([N+](=O)[O-])cc2)CC1	0	-0.97	-1	1
Cc1nn(Cc2ccc(C(=O)Nc3ccccc3C(F)(F)F)o2)c(C)c1Br	-5	.	-1	36
COc1ccc(-c2nc(CN3CCCCC3c3nccn3C)c(C)o2)c(C)c1C (stereo not drawn)	-14	-0.78	0	75*
Cc1ccc(C2C=C(c3ccc4c(c3)OCO4)Nc3ncnn32)cc1 (stereo not drawn)	85*	-0.21	0	8
Cc1nc([N+](=O)[O-])c(SCC(N)=O)n1Cc1ccccc1	-7	-0.24	0	-2
COc1cccc(CN=C2Nc3ccccc3CS2)c1	30*	-0.88	0	0
Cc1cc(N/N=C2\CC(C)CC(C)(C)C2)nc2ccccc12 (stereo not drawn)	-8	-0.81	0	76*
Cc1ccc2c(c1)N(C(=O)CSc1nncn1C)C(C)(C)c1ssc(=S)c1-2	-12	.	0	15
Cc1cc(C)nc(NC(=O)c2c(-c3ccccc3Cl)noc2C)c1	-9	-1.4	-2	-2
O=C(Nc1nc(-c2ccccc2)cs1)c1cccs1	74*	.	0	35
CNC(=S)N/N=C/c1ccc(-c2cc([N+](=O)[O-])ccc2Cl)o1	-2	-0.011	1	1
COc1ccc(-c2cc(-c3cccs3)nc3sc(C#N)c(N)c23)cc1	0	.	0	6
Cc1ccc(C)c(NC(=O)CSc2nnc3n2CCCCC3)c1	0	.	0	-2
O=C(Nc1ccc([N+](=O)[O-])cc1)Nc1nc(-c2ccc(Cl)s2)cs1	-22	.	0	87*
Cc1ccccc1-c1nc2sc3c(c2c(=O)o1)CCC3	9	0.37	1	19
Oc1ccc(/C=N/N(Cc2ccccc2)c2ccccc2)c(O)c1O	1	.	0	9
CN(C)N=Nc1nc2c(c(=O)n(C)c(=O)n2C)n1C	.	.	1	.
S=C(NCCC1=CCCCC1)NCc1ccco1	16	-1.2	0	69*
Cc1ccc(S(=O)(=O)c2nc(Nc3ccccc3)sc2Cl)cc1	-40	.	0	79*
N#CCC(=O)N/N=C/c1ccc(Cl)cc1	.	0.025	1	.
SMILES	Arbovirus anti	ROMK mod	PERK inh	WT yeast gro inh
CC(=O)c1c(C)[nH]c(C(=O)CSc2nc3ccc(C)cc3[nH]2)c1C	10	.	0	-7
CC(C)NC(=O)C1CCN(C2CCN(C(=O)c3scc4c3CCCC4)CC2)CC1	0	0.18	0	10
Cc1sc2ncnc(SCC(=O)c3ccc4c(c3)OCCO4)c2c1-c1ccccc1	-1	.	1	-3
CC(=O)Nc1sc2c(c1-c1nc3ccccc3s1)CCN(C(C)C)C2	-22	.	0	58*
COc1ccc(-c2cc(C(=O)Nc3cc(C)on3)no2)cc1OC	3	-0.75	1	-1
CC(NCC(O)COc1ccc(S(=O)(=O)N2CCOCC2)cc1)c1ccccc1 (stereo not drawn)	7	1.1	-1	-9
Cc1[nH]c(=O)[nH]c(=O)c1S(=O)(=O)N1CCN(c2ccccc2F)CC1	-9	.	1	-14
Cc1cc(N2CCOCC2)nc(NCc2ccccc2)n1	2	.	-1	5
O=C(O)c1ccc(N2C(=O)/C(=C/c3ccc(-c4ccc([N+](=O)[O-])cc4)o3)C=C2c2ccccc2)cc1	106*	-0.04	0	16
O=C(Nc1cccc(Cl)c1)NC1CCCCC1	-7	.	2	25
CC(/C=C/c1ccccc1)=N\NC(=S)NC(C)C	-7	-0.47	-1	71*
O=C(Nc1ccc(Cl)c(C(F)(F)F)c1)c1ccco1	6	.	1	72*
Cc1ccc(S(=O)(=O)Nc2ccc(C(OC(=O)c3ccccc3[N+](=O)[O-])(C(F)(F)F)C(F)(F)F)cc2)cc1	-35	.	0	86*
COc1ccc(N=Nc2n(C)c3ccccc3[n+]2C)cc1	.	.	3.4*	.
O=C1N2CCCc3cccc(c32)C12Nc1ccccc1S2 (stereo not drawn)	-5	.	-1	11
COc1ccc2oc3cc(C)[n+]([O-])c(-c4ccc(C)cc4)c3c2c1	46*	-0.76	-1	8
O=C(O)C1CC=CCC1C(=O)NNc1ccccc1 (stereo not drawn)	-28	0.72	0	3
COc1ccccc1-c1nc2ccccc2nc1-c1ccccc1OC	8	-0.68	-1	29
COc1cccc2cc(C(=O)C3=C(O)C(=O)N(CCN4CCOCC4)C3c3ccc(Cl)cc3)oc12 (stereo not drawn)	.	.	1	.
O=C(NNS(=O)(=O)c1ccc2ccccc2c1)C1CCN(Cc2ccccc2)CC1	9	.	1	4
c1cc2c(cc1C1CCCCC1)c1c3n2CCN=C3CCC1	-36	-0.53	0	93*
O=C(CN1CCOCC1)Nc1ncc(Br)cc1Br	-2	-0.63	3.2*	.
C=CCn1c(SCc2csc(-c3ccc(C)cc3)n2)nnc1-c1ccccc1OC	-22	.	0	81*
CCCc1cc(C(=O)Nc2cc(Br)ccc2O)no1	35*	.	3.1*	14
CC12CCC(c3c(C(=O)O)nn(-c4ccc(F)cc4)c31)C2(C)C (stereo not drawn)	13	0.81	1	59*
SMILES	Arbovirus anti	ROMK mod	PERK inh	WT yeast gro inh
O=C(CCl)c1ccc2c(c1)CCN2C(=O)C1CCCCC1	8	.	1	11
CCc1nnc(NC(=O)Nc2ccccc2OC)s1	11	.	0	59*
Cn1c(N/N=C/c2ccccc2)nc2sc3c(c2c1=O)CCC3	-29	.	-1	62*
CC(=O)c1ccc(NS(=O)(=O)c2ccccc2)cc1	-4	.	0	-7
O=C(Nc1ccccn1)c1ccco1	4	.	0	70*
CC(/C=N/n1c(COc2ccccc2)n[nH]c1=S)=C\c1ccccc1	4	.	0	75*
COC(=O)c1cc(Br)c(=O)n(-c2cccc(F)c2)c1	0	.	0	-22
CCn1c(CNc2ccc(Cl)cc2)nnc1SCC(=O)OC1CCCCC1	4	-4.2*	0	16
Cc1sc2nc[nH]c(=S)c2c1-c1ccccc1	-12	6.4*	1	39
Cc1c(Cl)cccc1NC(=S)N1CCN(C(=O)C2CCCO2)CC1 (stereo not drawn)	10	.	0	-2
CCOc1ccc(Oc2c(/C=N/NC(=O)COc3ccccc3OC)c(C)nn2-c2ccccc2)cc1	-19	0.56	-1	67*
COc1ccc(-c2nnc3n(CCc4ccccc4)c(=O)c4ccccc4n23)c(OC)c1	8	.	0	98*
O=C(NCCc1ccccc1)c1cccs1	-2	0.37	0	7
O=S(=O)(c1ccc(Cl)c(Cl)c1)c1snnc1-c1ccccc1	-45	-0.49	0	84*
O=C(Nc1nc2c(s1)CCCC2)c1ccc(Br)s1	38*	.	0	10
